From the supplement of paper PMC7411054

Tests used:
Experiment in all cases: phenotypically active (imaging signature differs from DMSO and reproducible) at any of 0.3-9 uM (binary (1 = active, 0 = inactive)); higher = active
Conditions in all cases: treatment time: 24 h
A549-ACTB-RAB5A = system: A549-ACTB-RAB5A
Method in brief: (§1)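 Live-cell features were measured per well and normalised to solvent control wells after fifteen gene-edited A549, HepG2 and WPMY1 reporter lines had been treated for 24 h at 0.3, 1, 3 or 9 µM in four wells each. A condition was deviating when ≥3 of 4 wells sat beyond the 95th percentile of control Euclidean distances. It was reproducible when the median replicate Pearson correlation exceeded the 95th percentile of non-replicates. Phenotypic activity demanded both.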

A549-CANX-COX4 = system: A549-CANX-COX4
Method in brief: as §1

A549-GM130-SQSTM1 = system: A549-GM130-SQSTM1
Method in brief: as §1

A549-TP53BP1-CLTA = system: A549-TP53BP1-CLTA
Method in brief: as §1

A549-TUBA1B-RELA = system: A549-TUBA1B-RELA
Method in brief: as §1

HepG2-ACTB-RAB5A = system: HepG2-ACTB-RAB5A
Method in brief: as §1

HepG2-CANX-COX4 = system: HepG2-CANX-COX4
Method in brief: as §1

HepG2-GM130-SQSTM1 = system: HepG2-GM130-SQSTM1
Method in brief: as §1

HepG2-TP53BP1-CLTA = system: HepG2-TP53BP1-CLTA
Method in brief: as §1

HepG2-TUBA1B-RELA = system: HepG2-TUBA1B-RELA
Method in brief: as §1

WPMY1-ACTB-RAB5A = system: WPMY1-ACTB-RAB5A
Method in brief: as §1

WPMY1-CANX-COX4 = system: WPMY1-CANX-COX4
Method in brief: as §1

WPMY1-GM130-SQSTM1 = system: WPMY1-GM130-SQSTM1
Method in brief: as §1

WPMY1-TP53BP1-CLTA = system: WPMY1-TP53BP1-CLTA
Method in brief: as §1

WPMY1-TUBA1B-RELA = system: WPMY1-TUBA1B-RELA
Method in brief: as §1

Measured: phenotypically active

Cc1c(-c2cnccn2)ssc1=S [Oltipraz]
inactive: A549-ACTB-RAB5A 0 | A549-CANX-COX4 0 | A549-GM130-SQSTM1 0 | A549-TP53BP1-CLTA 0 | A549-TUBA1B-RELA 0 | HepG2-ACTB-RAB5A 0 | HepG2-CANX-COX4 0 | HepG2-GM130-SQSTM1 0 | HepG2-TP53BP1-CLTA 0 | HepG2-TUBA1B-RELA 0 | WPMY1-ACTB-RAB5A 0 | WPMY1-CANX-COX4 0 | WPMY1-GM130-SQSTM1 0 | WPMY1-TP53BP1-CLTA 0 | WPMY1-TUBA1B-RELA 0

CC(COc1ccccc1)N(CCCl)Cc1ccccc1 (stereo not given) [phenoxybenzamine]
inactive: A549-ACTB-RAB5A 0 | A549-CANX-COX4 0 | A549-GM130-SQSTM1 0 | A549-TP53BP1-CLTA 0 | A549-TUBA1B-RELA 0 | HepG2-ACTB-RAB5A 0 | HepG2-CANX-COX4 0 | HepG2-GM130-SQSTM1 0 | HepG2-TP53BP1-CLTA 0 | HepG2-TUBA1B-RELA 0 | WPMY1-ACTB-RAB5A 0 | WPMY1-CANX-COX4 0 | WPMY1-GM130-SQSTM1 0 | WPMY1-TP53BP1-CLTA 0 | WPMY1-TUBA1B-RELA 0

O=C(NCC1CCCCN1)c1cc(OCC(F)(F)F)ccc1OCC(F)(F)F (stereo not given) [flecainide]
inactive: A549-ACTB-RAB5A 0 | A549-CANX-COX4 0 | A549-GM130-SQSTM1 0 | A549-TP53BP1-CLTA 0 | A549-TUBA1B-RELA 0 | HepG2-ACTB-RAB5A 0 | HepG2-CANX-COX4 0 | HepG2-GM130-SQSTM1 0 | HepG2-TP53BP1-CLTA 0 | HepG2-TUBA1B-RELA 0 | WPMY1-ACTB-RAB5A 0 | WPMY1-CANX-COX4 0 | WPMY1-GM130-SQSTM1 0 | WPMY1-TP53BP1-CLTA 0 | WPMY1-TUBA1B-RELA 0

CC(C)Cn1c(=O)n(C)c(=O)c2[nH]cnc21
inactive: A549-ACTB-RAB5A 0 | A549-CANX-COX4 0 | A549-GM130-SQSTM1 0 | A549-TP53BP1-CLTA 0 | A549-TUBA1B-RELA 0 | HepG2-ACTB-RAB5A 0 | HepG2-CANX-COX4 0 | HepG2-GM130-SQSTM1 0 | HepG2-TP53BP1-CLTA 0 | HepG2-TUBA1B-RELA 0 | WPMY1-ACTB-RAB5A 0 | WPMY1-CANX-COX4 0 | WPMY1-GM130-SQSTM1 0 | WPMY1-TP53BP1-CLTA 0 | WPMY1-TUBA1B-RELA 0

CC(=O)O[C@H]1C[C@@H]2CC[C@@H]3[C@H](CC[C@@]4(C)[C@H]3C[C@H]([N+]3(C)CCCCC3)[C@@H]4OC(C)=O)[C@@]2(C)C[C@@H]1N1CCCCC1 [vecuronium]
inactive: A549-ACTB-RAB5A 0 | A549-CANX-COX4 0 | A549-GM130-SQSTM1 0 | A549-TP53BP1-CLTA 0 | A549-TUBA1B-RELA 0 | HepG2-ACTB-RAB5A 0 | HepG2-CANX-COX4 0 | HepG2-GM130-SQSTM1 0 | HepG2-TP53BP1-CLTA 0 | HepG2-TUBA1B-RELA 0 | WPMY1-ACTB-RAB5A 0 | WPMY1-CANX-COX4 0 | WPMY1-GM130-SQSTM1 0 | WPMY1-TP53BP1-CLTA 0 | WPMY1-TUBA1B-RELA 0

C[C@@H]1O[C@@H](O[C@H]2C(=O)c3c(O)cc(O)cc3O[C@@H]2c2ccc(O)c(O)c2)[C@H](O)[C@H](O)[C@H]1O [Astilbin]
inactive: A549-ACTB-RAB5A 0 | A549-CANX-COX4 0 | A549-GM130-SQSTM1 0 | A549-TP53BP1-CLTA 0 | A549-TUBA1B-RELA 0 | HepG2-ACTB-RAB5A 0 | HepG2-CANX-COX4 0 | HepG2-GM130-SQSTM1 0 | HepG2-TP53BP1-CLTA 0 | HepG2-TUBA1B-RELA 0 | WPMY1-ACTB-RAB5A 0 | WPMY1-CANX-COX4 0 | WPMY1-GM130-SQSTM1 0 | WPMY1-TP53BP1-CLTA 0 | WPMY1-TUBA1B-RELA 0

O=C(O)CCc1ccccc1 [Hydrocinnamic acid]
inactive: A549-ACTB-RAB5A 0 | A549-CANX-COX4 0 | A549-GM130-SQSTM1 0 | A549-TP53BP1-CLTA 0 | A549-TUBA1B-RELA 0 | HepG2-ACTB-RAB5A 0 | HepG2-CANX-COX4 0 | HepG2-GM130-SQSTM1 0 | HepG2-TP53BP1-CLTA 0 | HepG2-TUBA1B-RELA 0 | WPMY1-ACTB-RAB5A 0 | WPMY1-CANX-COX4 0 | WPMY1-GM130-SQSTM1 0 | WPMY1-TP53BP1-CLTA 0 | WPMY1-TUBA1B-RELA 0

Cc1cc(O)cc2c1C(=O)Oc1cc3c(c(O)c1O2)C(=O)OC3 [Variolaric acid]
inactive: A549-ACTB-RAB5A 0 | A549-CANX-COX4 0 | A549-GM130-SQSTM1 0 | A549-TP53BP1-CLTA 0 | A549-TUBA1B-RELA 0 | HepG2-ACTB-RAB5A 0 | HepG2-CANX-COX4 0 | HepG2-GM130-SQSTM1 0 | HepG2-TP53BP1-CLTA 0 | HepG2-TUBA1B-RELA 0 | WPMY1-ACTB-RAB5A 0 | WPMY1-CANX-COX4 0 | WPMY1-GM130-SQSTM1 0 | WPMY1-TP53BP1-CLTA 0 | WPMY1-TUBA1B-RELA 0

O=C(NC(CO)C(O)c1ccc([N+](=O)[O-])cc1)C(Cl)Cl (stereo not given) [Chloramphenicol]
inactive: A549-ACTB-RAB5A 0 | A549-CANX-COX4 0 | A549-GM130-SQSTM1 0 | A549-TP53BP1-CLTA 0 | A549-TUBA1B-RELA 0 | HepG2-ACTB-RAB5A 0 | HepG2-CANX-COX4 0 | HepG2-GM130-SQSTM1 0 | HepG2-TP53BP1-CLTA 0 | HepG2-TUBA1B-RELA 0 | WPMY1-ACTB-RAB5A 0 | WPMY1-CANX-COX4 0 | WPMY1-GM130-SQSTM1 0 | WPMY1-TP53BP1-CLTA 0 | WPMY1-TUBA1B-RELA 0

O=C(O)CCCC[C@@H]1SC[C@@H]2NC(=O)N[C@@H]21 [Biotin]
inactive: A549-ACTB-RAB5A 0 | A549-CANX-COX4 0 | A549-GM130-SQSTM1 0 | A549-TP53BP1-CLTA 0 | A549-TUBA1B-RELA 0 | HepG2-ACTB-RAB5A 0 | HepG2-CANX-COX4 0 | HepG2-GM130-SQSTM1 0 | HepG2-TP53BP1-CLTA 0 | HepG2-TUBA1B-RELA 0 | WPMY1-ACTB-RAB5A 0 | WPMY1-CANX-COX4 0 | WPMY1-GM130-SQSTM1 0 | WPMY1-TP53BP1-CLTA 0 | WPMY1-TUBA1B-RELA 0

Cc1[nH]c(=O)c(C#N)cc1-c1ccncc1 [Milrinone]
inactive: A549-ACTB-RAB5A 0 | A549-CANX-COX4 0 | A549-GM130-SQSTM1 0 | A549-TP53BP1-CLTA 0 | A549-TUBA1B-RELA 0 | HepG2-ACTB-RAB5A 0 | HepG2-CANX-COX4 0 | HepG2-GM130-SQSTM1 0 | HepG2-TP53BP1-CLTA 0 | HepG2-TUBA1B-RELA 0 | WPMY1-ACTB-RAB5A 0 | WPMY1-CANX-COX4 0 | WPMY1-GM130-SQSTM1 0 | WPMY1-TP53BP1-CLTA 0 | WPMY1-TUBA1B-RELA 0
